Sampled rows, rich in hits. Any-hit rate of the full collection: about 4.3%.
sPLA2-III inh: Blocks human group III sPLA2 activity. QFRET BODIPY PC-A2 liposome hydrolysis, fluorescence. Q9NZ20. AID 743126. inhibition, % at 12.2 µM. actives 0.56% (n = 370,000);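 active means inhibition above mean plus 3 SD of compounds lying within the high and low control bounds, cut at about 19% in these data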;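 further: 0% = median of test compound wells and 100% = no enzyme DMSO wells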
ADAM17 inh: inhibits human ADAM17 | P78536 | AID 720648 | actives 0.83% (n = 370,000) | inhibition, % at 6.95 µM | recombinant ADAM17, EDANS/DABCYL FRET peptide cleavage;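 active means inhibition above the mean of compounds lying between control limits plus 3 SD, set per campaign, cut at about 8.5% in these data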;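 further: 0% = DMSO-only wells as the low control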
ADAM10 inh: ADAM10 inhibition, QFRET primary screen. recombinant ADAM10, EDANS/DABCYL FRET peptide cleavage, 3 h. inhibition, % at 7 µM. actives 0.62% (n = 370,000). AID 720582;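 active means inhibition above a per-campaign cutoff equal to the mean of compounds falling between control-based bounds plus 3 SD, cut at about 20% in these data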;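 further: 0% = DMSO wells while the 100% control is not disclosed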
Target sequence (O14672 214-748 limits assumed): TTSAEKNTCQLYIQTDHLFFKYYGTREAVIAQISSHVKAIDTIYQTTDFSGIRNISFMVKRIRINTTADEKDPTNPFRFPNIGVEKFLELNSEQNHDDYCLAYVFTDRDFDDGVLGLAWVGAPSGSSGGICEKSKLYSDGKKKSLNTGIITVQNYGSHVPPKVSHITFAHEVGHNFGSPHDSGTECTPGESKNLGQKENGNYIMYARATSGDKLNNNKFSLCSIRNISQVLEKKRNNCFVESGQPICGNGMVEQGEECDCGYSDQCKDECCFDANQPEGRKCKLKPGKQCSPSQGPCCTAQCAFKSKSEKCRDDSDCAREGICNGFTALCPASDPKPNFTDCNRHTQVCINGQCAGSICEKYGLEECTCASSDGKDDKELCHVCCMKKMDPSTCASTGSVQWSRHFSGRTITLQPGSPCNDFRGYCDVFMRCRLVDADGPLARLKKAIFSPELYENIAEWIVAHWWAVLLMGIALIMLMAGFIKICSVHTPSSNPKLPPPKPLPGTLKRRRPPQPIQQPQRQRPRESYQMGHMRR
FAS TE block: blocks the thioesterase domain of human fatty acid synthase; P49327; recombinant FAS-TE, OMFH fluorogenic substrate, fluorescence endpoint; inhibition, % at 15 µM; actives 0.67% (n = 360,000); AID 602261;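 active means compounds whose normalised, plate-corrected inhibition of enzyme fluorescence in the single-dose primary screen is 50% or more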;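 further: 0% = DMSO with enzyme and 100% = substrate without enzyme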
GRIN3A LBD mod: modulates the human NR3A ligand-binding domain; NR3A LBD differential scanning fluorimetry, Tm shift; 0% = protein alone, 100% = glycine-bound protein; Tm shift relative to glycine control, % at 25 µM; actives 2.5% (n = 340,000);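 active means melting temperature shift of at least 10% of the positive control shift, at one fixed dose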
ADAM10 counter: ADAM10 inhibition, counter-screen for ADAM17 exosite hits. shares compounds with ADAM17 inh. recombinant ADAM10, EDANS/DABCYL FRET peptide cleavage, 3 h. inhibition, % at 6.95 µM. actives 47% (n = 2,900);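 active means mean inhibition over the triplicate runs exceeds the activity threshold set in the earlier primary screen, cut at about 20% in these data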;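 further: 0% = DMSO wells and 100% = marimastat wells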
ADAM17 confirm: confirmation of inhibitors of human ADAM17; shares compounds with ADAM17 inh; recombinant ADAM17, EDANS/DABCYL QFRET peptide cleavage; inhibition, % at 6.95 µM; actives 65% (n = 2,900); AID 743257;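 active means mean inhibition across replicates above the hit cutoff set in the primary screen, cut at about 8.5% in these data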;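 further: 0% = DMSO wells and 100% = marimastat wells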
* marks the source's active call; other numbers are inactive results; nt = no result given.

SMILES	sPLA2-III inh	ADAM17 inh	ADAM10 inh	FAS TE block	GRIN3A LBD mod	ADAM10 counter	ADAM17 confirm
Cc1ccc(SCn2nnc3ccccc3c2=O)c(C)c1	-1	-1	10	16	0	nt	nt
Nc1[nH]c(C(=O)c2ccc(Br)cc2)c(-c2ccccn2)c1C(=O)NCCc1c[nH]c2ccccc12	-36	8.8*	17	nt	nt	15	12*
Cc1cc(Cn2nnc(-c3ccc(Br)cc3)n2)cc(C)c1O	-24	11*	2	33	3	13	7
CCCCCCCCN1C(=O)[C@@H](CC(=O)N2CCCCC2)C[C@@]2(C(=O)OC)C1=C[C@H](C(C)C)O[C@@H]2C1CC1	-4	-2	-2	nt	nt	nt	nt
CC(C)(C)S(=O)(=O)N1Cc2cc(CO)ccc2[C@H]1CCO	-1	-4	-9	nt	nt	nt	nt
COc1ccc(C2Oc3ccccc3C3=C2C(c2cccs2)n2ncnc2N3)cc1 (configuration not stated)	4	9.6*	10	40	-5	-7	9.3*
O=C(COc1ccc(Cl)cc1Cl)NCCCCc1ccccc1	-11	18*	17	31	-1	31*	13*
COc1ccc(NC(=O)C(c2ccc(C)cc2)N(C)C(=O)Cc2cccs2)cc1 (configuration not stated)	-3	9.0*	7	12	-2	2	6
O=C(Nc1cccc(Cl)c1)c1ccccc1	14	4	2	-31	-10	nt	nt
COc1ccc(CN2C[C@]3(C=C(C)Cn4c(=O)n(-c5ccccc5)c(=O)n43)N(C(=O)OCc3ccccc3)C2=NC(=O)c2ccccc2)c(OC)c1	12	2	8	nt	nt	nt	nt
C=CCC[C@@H](Cc1ccc(F)cc1)C(=O)OC[C@@H](NC(=O)[C@@H](CC=C)CC(=O)N[C@H](CO)Cc1ccccc1)C(C)(C)C	-28	9.6*	18	10	-1	35*	18*
Cc1ccc(NC(=O)c2ccc3c(c2)OCCO3)cc1S(=O)(=O)Nc1cccc(Cl)c1	-47	9.8*	16	27	9	21*	11*
NC(=O)CC[C@H](NC(=O)c1ccc(F)cc1)C(=O)OCC(=O)NCc1ccc(F)cc1	7	10*	4	0	-1	-4	4
Cc1cc(C)nc(NC(=O)C(c2ccccc2)c2ccccc2)n1	-2	8.7*	-4	-5	2	-6	3
CC1(C)CC(=O)N(CC(=O)N2CCN(Cc3ccccc3)CC2)c2ccccc2S1(=O)=O	6	-3	-6	nt	nt	nt	nt
O=C(Nc1ccc(S(=O)(=O)N2CCCCC2)cc1)c1ccc(CN2CCc3ccccc3C2)cc1	-21	8.8*	16	15	-2	16	9.6*
COc1ccc(CN(CCN2CCOCC2)C(=O)c2ccc(F)cc2F)cc1OC	0	-1	-4	nt	nt	nt	nt
O=C(NCC(c1ccco1)N1CCc2ccccc2C1)c1cccc(F)c1 (configuration not stated)	-1	-1	4	7	3	nt	nt
CC(C)(C)[C@@H]1COC(=O)[C@H](Cc2ccc(F)cc2)CC/C=C\C[C@H](CC(=O)N(CCO)Cc2ccccc2)C(=O)N1	-33	11*	14	-2	-3	7	5
O=S1(=O)c2ccc(Br)cc2OC[C@@H](c2ccccc2)N1Cc1cn(CCC2OCCO2)nn1	14	-4	-6	nt	nt	nt	nt
Cc1ccc(C2C3=C(CC(C)(C)CC3=O)N=C3c4ccccc4C(=O)C32)cc1 (configuration not stated)	16	8.7*	3	15	-6	-16	3
O=C(Nc1ccc(Nc2ccccc2)cc1)c1ccc(Cl)cc1Cl	11	12*	19	25	8	36*	25*
C#CCNC(=O)C[C@H]1C[C@@]2(C(=O)OC)C(=C[C@H](C(C)(C)C)O[C@@H]2C)N(CCCCCCCC)C1=O	6	3	6	nt	nt	nt	nt
O=C(NC1CCCCCC1)c1ccc(Br)o1	4	-4	0	-3	-2	nt	nt
O=S1(=O)c2ccc(N3CCCC3)cc2Oc2ccccc2CN1Cc1cn(Cc2cccc(F)c2)nn1	-1	-4	-2	nt	nt	nt	nt
SMILES	sPLA2-III inh	ADAM17 inh	ADAM10 inh	FAS TE block	GRIN3A LBD mod	ADAM10 counter	ADAM17 confirm
C[C@H]1[C@@H](OC(=O)Nc2ccccc2Cl)CC[C@@]23CCCN2C(=O)CCC[C@@H]13	-3	-5	-5	nt	nt	nt	nt
Nc1nc(NCc2ccco2)nc(Nc2ccccc2)c1[N+](=O)[O-]	-8	1	11	0	-3	nt	nt
COc1cc(C(=O)Nc2ccc(NC(=O)C3CCCCC3)nc2)cc(OC)c1OC	-3	0	-2	2	-3	nt	nt
CC(Cl)C(=O)N1CCC(C(=O)NCC2COc3ccccc3O2)CC1 (configuration not stated)	4	2	-8	nt	nt	nt	nt
Cc1cccc(C(=O)Nc2ccc(NC(=O)c3ccccc3)cc2)c1	-10	1	19	7	-3	nt	nt
COC(=O)C[C@@H]1CC[C@H]2[C@@H](COc3ccc(NC(=O)c4ccc(C(F)(F)F)cc4)cc3C(=O)N2C)O1	0	-1	4	nt	nt	nt	nt
CN(C)[C@H]1CCN(c2cccc3c2S(=O)(=O)N(C2CC2)CCCO3)C1	-3	-2	-2	nt	nt	nt	nt
CC(C)(C)NC(=O)C(c1ccc(O)cc1)N(C(=O)Cn1nnc(-c2ccc(F)cc2)n1)c1ccccc1F (configuration not stated)	-39	9.9*	16	17	-29	39*	18*
COc1ccc(Cl)cc1NC(=O)COC(=O)CCc1cc(OC)c(OC)c(OC)c1	-1	-1	4	8	-1	nt	nt
CCC(C)[C@H](N)c1nnc(SCC(=O)c2ccc(Cl)cc2)o1 (some centres not stated)	-15	9.2*	15	-3	2	-8	0

High-throughput results as filed in PubChem BioAssay.
